Source: PubChem (National Center for Advancing Translational Sciences (NCATS))
HEK cytotox: HEK 293 cell cytotoxicity; HEK 293 viability, ATP luminescence (CellTiter-Glo), 48-72 h; Potency, µM (series often up to 115 µM), most hits filed as inhibitors; actives 6.6% (n = 94,000); note: nearly all actives have a fitted effect of over 60% in size
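qHTS cytotoxicity; HEK 293, 250 cells/well; compound pinned; 48 or 72 hr, 37 degree Celsius, 5% CO2, 95% humidity; CellTiter-Glo, 10 min RT; luminescence (ATP).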
NIH3T3 tox: cytotoxic compounds in NIH 3T3 cells; NIH 3T3 viability, CellTiter-Glo ATP luminescence, 48-72 h; Potency, µM (top dose mostly 96.7 µM), hits mostly inhibitors; actives 4.3% (n = 94,000); AID 1345082; note: nearly all actives have a fitted effect of over 55% in size
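First NIH 3T3 cells are plated at 400 cells/well; next compound is pinned in; then plates incubate 48 or 72 hr at 37 °C; finally CellTiter-Glo is added and luminescence read after 10 min.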
FLuc inh: inhibitors of firefly (Photinus pyralis) luciferase. actives 2.5% (n = 76,000). AID 1347043. purified P. pyralis luciferase, luminescence, biochemical. Potency, µM (highest dose often 115 µM), usual class: inhibitors; note: nearly all actives have a fitted effect of over 65% in size
Target sequence (P08659 whole entry, looked up): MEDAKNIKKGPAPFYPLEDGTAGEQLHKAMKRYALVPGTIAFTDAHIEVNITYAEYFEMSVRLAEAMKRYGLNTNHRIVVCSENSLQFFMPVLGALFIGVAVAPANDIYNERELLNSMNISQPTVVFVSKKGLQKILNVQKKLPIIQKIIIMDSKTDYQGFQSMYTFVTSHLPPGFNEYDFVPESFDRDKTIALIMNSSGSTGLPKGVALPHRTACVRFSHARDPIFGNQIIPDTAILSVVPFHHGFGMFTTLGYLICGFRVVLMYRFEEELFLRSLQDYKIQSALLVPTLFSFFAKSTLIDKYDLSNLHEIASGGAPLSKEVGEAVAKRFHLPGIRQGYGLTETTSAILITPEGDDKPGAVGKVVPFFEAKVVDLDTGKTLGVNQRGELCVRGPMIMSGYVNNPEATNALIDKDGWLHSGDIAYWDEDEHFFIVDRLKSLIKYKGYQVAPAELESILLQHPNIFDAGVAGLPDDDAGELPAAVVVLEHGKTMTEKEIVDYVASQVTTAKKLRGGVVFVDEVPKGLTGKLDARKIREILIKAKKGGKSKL
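Purified P. pyralis luciferase (10nM final) in 50mM Tris acetate pH 7.5, 10mM Mg acetate, 0.01% Tween-20, 0.05% BSA with 10uM D-luciferin and 10uM ATP. Compounds titrated qHTS. Luminescence imaged on CCD.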
GPT2 inhibitor: blocks human glutamate pyruvate transaminase 2. AID 1671188. Recombinant GPT2, coupled pyruvate oxidase/HRP Amplex Red fluorescence. Potency, µM (titrated, usually from 57.7 µM), actives largely listed as inhibitors. actives 0.25% (n = 100,000). Q8TD30; note: nearly all actives have a fitted effect of over 60% in size
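GPT2 10ng/uL, a-KG 250uM, L-Ala 2mM, HEPES pH7.5 + 0.0001% Tween; 30 min RT. Then Amplex mix (PO/HRP/ThPP), 30 min RT dark, fluorescence. AOA 50uM used as positive control.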
NPR1 antag: blocks ANP-stimulated signaling of human Npr1 receptor; actives 1.6% (n = 76,000); Potency, µM (doses to about 46.3 µM), actives largely listed as inhibitors; HEK293 hNpr1 GloSensor cGMP, ANP-stimulated luminescence; P16066; calls by dose curve; note: nearly all actives have a fitted effect of over 60% in size
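HEK293 cells stably expressing human Npr1 and cGMP GloSensor pGS-40F, loaded 2 h with 2% GloSensor reagent, given compound 30 min at room temperature. Luminescence read before and 20 min after 0.1 nM hNppA.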
A number is an active result. Most compounds without a hit are left out; they make up all but 10% or so of the library. Unless noted, calls come from the whole dose curve; as a rule, active = well fitted curve in the direction sought with a large enough effect; inconclusive = small, poorly fitted or top-dose-only effect, or another doubt; inactive = no such curve, though single readings can be large; an effect the other way counts as inactive or inconclusive.

For CC1Oc2ccc(NC(=O)c3ccc([N+](=O)[O-])cc3)cc2CN(Cc2ccccc2F)C1=O (stereo unspecified) the results were HEK cytotox 31.6µM, NIH3T3 tox inconclusive, FLuc inh inactive, GPT2 inhibitor inactive and NPR1 antag inactive.
Screening CN1C(=O)C2(CCN(C(=O)c3ccccc3F)C2)c2ccccc21 (stereo unspecified) returned HEK cytotox inconclusive, NIH3T3 tox inactive, FLuc inh inactive, GPT2 inhibitor inactive and NPR1 antag inactive.
`CCn1cc(S(=O)(=O)N2CCC(c3ncc(C)n3Cc3ccccc3)C2)cn1` (stereo unspecified) gave HEK cytotox inconclusive, NIH3T3 tox inactive, FLuc inh inactive, GPT2 inhibitor inactive and NPR1 antag inactive.
Screening O=c1[nH]sc2cc(Cl)ccc12 returned GPT2 inhibitor 14µM.
Screening Cc1cnc(CCNC(=O)C2(c3ccccc3)CC2)n1C1CCCCCC1 returned HEK cytotox 40µM, NIH3T3 tox inconclusive, FLuc inh inactive, GPT2 inhibitor inactive and NPR1 antag inactive.
For O=C(O)C1=NOC2CN(C(=O)C3CCCC3)CC12 (stereo unspecified) the results were HEK cytotox inactive, NIH3T3 tox inactive and GPT2 inhibitor inactive.
For COc1ccc(NC(=O)N2CCc3c(C(=O)Nc4ccccc4)cccc32)cc1 the results were HEK cytotox inconclusive, NIH3T3 tox inconclusive, FLuc inh inconclusive, GPT2 inhibitor inactive and NPR1 antag 4.5µM.
For Nc1ncccc1CN1CCc2ncc(C(=O)NCc3ccccc3)n2CC1 the results were HEK cytotox inconclusive, NIH3T3 tox inconclusive, FLuc inh inactive, GPT2 inhibitor inactive and NPR1 antag inconclusive.
`COc1ccc(CCNC(=O)c2cc3n(n2)CC(c2ccc(Cl)cc2)OC3)cc1OC` (stereo unspecified) gave HEK cytotox 45µM, NIH3T3 tox inconclusive, FLuc inh inactive, GPT2 inhibitor inactive and NPR1 antag inconclusive.
For COc1ccc(-c2nnc(C[C@@H]3C[C@@H](C(C)C)[C@H](CNC(=O)c4cnccn4)C=C3C)o2)cc1 the results were HEK cytotox inconclusive, NIH3T3 tox inactive, FLuc inh inactive, GPT2 inhibitor inactive and NPR1 antag inactive.
`O=C(NCc1ccc(F)cc1)c1ccc2nnc(Cc3ccc(Cl)cc3)n2c1` gave HEK cytotox 40µM, NIH3T3 tox inconclusive and GPT2 inhibitor inactive.
For COc1ccc(C(=O)N(CC2CC2)CC2CN(C(=O)Nc3ccccc3)CCO2)cc1OC (stereo unspecified) the results were HEK cytotox 28.2µM, NIH3T3 tox inconclusive, FLuc inh inactive, GPT2 inhibitor inactive and NPR1 antag inactive.
For Cn1ccnc1C(=O)N1CCCN(S(=O)(=O)c2ccccc2)CCC(=O)NCC1 the results were HEK cytotox inactive, NIH3T3 tox inactive, FLuc inh inactive, GPT2 inhibitor inactive and NPR1 antag inactive.
`O=C(c1ccc(F)cc1)N1CC(Oc2ccc(-c3nc(-c4ccccc4)no3)cc2)C1` gave HEK cytotox inconclusive, NIH3T3 tox inactive, FLuc inh inactive, GPT2 inhibitor inactive and NPR1 antag inactive.
For COc1ccc(-c2[nH]nc3ncc(-c4ccccc4O)nc23)c(C)c1 the results were HEK cytotox 28µM, NIH3T3 tox inconclusive, FLuc inh inactive, GPT2 inhibitor inactive and NPR1 antag inactive.
`CCOC(=O)C1(Cc2ccccc2F)CCCN(C(=O)CCc2c[nH]c3ccccc23)C1` (stereo unspecified) gave HEK cytotox 35µM, NIH3T3 tox inconclusive, FLuc inh inactive, GPT2 inhibitor inactive and NPR1 antag inconclusive.
`CN(Cc1nc(COc2ccccc2)no1)CC1(N2CCOCC2)CCCCC1` gave HEK cytotox inconclusive, NIH3T3 tox inconclusive, FLuc inh inactive, GPT2 inhibitor inactive and NPR1 antag inactive.
Screening Cc1noc(C)c1-c1cc2c(cc(C)n2C)c(-c2ccnn2C)n1 returned HEK cytotox inconclusive, NIH3T3 tox inconclusive, FLuc inh inactive, GPT2 inhibitor inactive and NPR1 antag inactive.
`COc1cc(NC2=N[C@H]3[C@@H](O)[C@H](O)C[C@H](C(=O)N(C)Cc4ccccc4)[C@H]3S2)cc(OC)c1` gave HEK cytotox inactive, NIH3T3 tox inactive, FLuc inh inactive, GPT2 inhibitor inactive and NPR1 antag inactive.
`O=C(CN1CC2CC(C1)[C@H]1CCCC(=O)N1C2)N1CCN(Cc2ccc3c(c2)OCO3)CC1` (stereo partly specified) gave HEK cytotox inactive, NIH3T3 tox inactive, FLuc inh inactive, GPT2 inhibitor inactive and NPR1 antag inactive.
`O=C(c1ccccc1)N1CC[C@H](c2nc3ccc(F)cc3[nH]2)C1` gave HEK cytotox inconclusive, NIH3T3 tox inactive, FLuc inh inactive, GPT2 inhibitor inactive and NPR1 antag inactive.
O=C1CC2(CCN(C(=O)C3CCCN(C(=O)Nc4ccccc4)C3)CC2)Oc2ccccc2N1 (stereo unspecified) was read as HEK cytotox 32µM, NIH3T3 tox inconclusive and GPT2 inhibitor inactive.
For CCN1C(=O)COC[C@@H]1[C@H](O)c1ccc(NC(=O)c2cccc(F)c2)cc1 the results were HEK cytotox inconclusive, NIH3T3 tox inactive, FLuc inh inactive, GPT2 inhibitor inactive and NPR1 antag inactive.
Screening Cc1ccccc1CN1Cc2nc(-c3ccsc3)ccc2OCC1=O returned HEK cytotox 89.1µM, NIH3T3 tox inconclusive, FLuc inh inactive, GPT2 inhibitor inactive and NPR1 antag inactive.
Screening COc1cc(NC(=O)CN2C(=O)C(c3ccccc3)=NC2(C)C)cc(OC)c1OC returned HEK cytotox inactive, NIH3T3 tox inconclusive, FLuc inh inactive, GPT2 inhibitor inactive and NPR1 antag inactive.
`CN(C)C[C@@H]1CN(Cc2ccccn2)C[C@H]1NC(=O)c1ccc(Cl)s1` gave HEK cytotox 79µM, NIH3T3 tox inactive, FLuc inh inactive, GPT2 inhibitor inactive and NPR1 antag inactive.
For COCCc1nncn1C1CCN(S(=O)(=O)c2ccccc2Cl)CC1 the results were HEK cytotox inactive, NIH3T3 tox inactive, FLuc inh inactive, GPT2 inhibitor inactive and NPR1 antag inactive.
`COc1ccnc(-c2nnc3ccc(N(C)CCN(C)C)nn23)c1` gave HEK cytotox inactive, NIH3T3 tox 100µM, FLuc inh inactive, GPT2 inhibitor inactive and NPR1 antag inactive.
O=C(C1CCc2nnc(-c3ccc(Cl)nc3)n21)N1CCN(c2ncccn2)CC1 (stereo unspecified) was read as HEK cytotox inactive, NIH3T3 tox inactive and GPT2 inhibitor inactive.
O=C(COc1ccc(F)cc1)N1CCC2(CCCCO2)CC1 was read as HEK cytotox inactive, NIH3T3 tox inactive, FLuc inh inactive, GPT2 inhibitor inactive and NPR1 antag inactive.
For COc1ccccc1Nc1cnc2ccc(-c3ccc(F)cc3)nn12 the results were HEK cytotox 70.8µM, NIH3T3 tox inconclusive, FLuc inh inactive, GPT2 inhibitor inactive and NPR1 antag inactive.
